Marburg entry inh: inhibitors of Marburg virus binding or cell entry | Marburg virus pseudotyped entry inhibition, cell reporter | Potency, µM (series often up to 37.8 µM), actives largely listed as inhibitors | 300,000 tested, 1.8% active; calls by dose curve; tested in HEK293 cells
FMDV antiviral: blocks foot and mouth disease virus; FMDV antiviral cell-based qHTS; Potency, µM (titrated, usually from 57.9 µM), actives largely listed as inhibitors; 410,000 tested, 1.2% active; AID 1159524; calls by dose curve; tested in HEK293T cells; note: read-out not given here; nearly all actives have a fitted effect of over 45% in size
Lassa entry inh: blocks Lassa virus binding to or entry into cells | 300,000 tested, 1.2% active | Lassa virus pseudotype entry inhibition, cell reporter | Potency, µM (top dose mostly 37.9 µM), actives largely listed as inhibitors; calls by dose curve; tested in HEK293 cells; note: nearly all actives have a fitted effect of over 50% in size
HCV inh: inhibitors of hepatitis C virus infection; Huh7.5.1 HCVcc-Cre infection, luciferase reporter, 44 h; Potency, µM (highest dose often 41.8 µM), usual class: inhibitors; 340,000 tested, 3.4% active; active = well fitted inhibition curve with a large enough effect; inconclusive = small, poorly fitted or top-dose-only effect, or another doubt; inactive = no such curve, though single readings can be large or run the other way
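After 44 h co-culture of compound, cells and HCVcc-Cre (~0.5 moi), substrate is added for 15 min at room temperature and luciferase measured over 15 sec. Cells were seeded at 1,000/well and pre-cultured 4 h.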
HCMV antiviral: inhibitors of human cytomegalovirus. HFF cells, HCMV-luciferase reporter, 72 h; active compounds read low. activity change, negative = inhibition, % at 57.5 µM. 410,000 tested, 4.5% active. AID 1259415; in the data active = activity change below about -60%; inconclusive = no clear call, values can overlap the other calls; inactive = above about -39%
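Screen run at 2 compound doses on HFFs infected with reporter HCMV, MOI 1 PFU/cell. Luciferase activity from cell lysates at 72 h post infection gave inhibition relative to buffer-only and Salinomycin wells.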
Hits are given with their value; 0 = inactive; ? = inconclusive; - = not tested or not shown; ! = not confirmed by another sample; [ ] = dose if it differs, or a comment. Hits are enriched below; roughly 7.9% of the tested compounds scored in any of these assays.

SMILES	Marburg entry inh	FMDV antiviral	Lassa entry inh	HCV inh	HCMV antiviral
CN(C)CCCNC(=O)c1ccc(-c2nc(-c3ccc(Cl)cc3)cs2)cc1	?	0	?	10µM	0
Cc1ccc(NC(=O)CSc2nc(N)cc(N)n2)cc1S(=O)(=O)N1CCOCC1	0	0	?	0	0
O=C(Nc1cccc(C(=O)Nc2ccc(Cl)cn2)c1)c1ccccc1	-	0	-	13µM	0
Cc1cc(C)nc(Sc2ncnc(N)c2[N+](=O)[O-])n1	?	12.6µM	0	22.4µM	?
O=c1cc2nc(-c3ccccc3F)nc(SCc3ccc(Br)cc3)n2[nH]1	-	0	?	-	0
COC(=O)c1c(NC(=O)c2c(OC)cccc2OC)sc2c1C(C(=O)OC)CC2 (stereo not drawn)	-	0	-	?	-64.9
O=[N+]([O-])c1ccc(Cl)c2cccnc12	?	0	0	0	0
Oc1ccc(N=Nc2n[nH]c(-c3ccccc3)n2)cc1	?	0	?	0	0
Cc1csc(NC(=O)C2CCN(S(=O)(=O)c3cccs3)CC2)n1	?	?	0	?	?
CC(CCc1ccc(O)cc1)NCCC(c1ccccc1)c1ccccc1 (stereo not drawn)	7.08µM	0	?	14.1µM	0
CC(=O)C1=NN(c2ccccc2)C(c2ccc3c(c2)OCO3)N1c1ccccc1 (stereo not drawn)	0	0	0	?	?
COc1cccc(N=Nc2ccc(O)c3ncccc23)c1	?	0	?	6.3µM	-100
O=C(C(Cc1ccccc1)N1C(=O)c2ccccc2C1=O)N1c2ccccc2CCc2ccccc21 (stereo not drawn)	?	0	?	10µM	-66
CCC(=O)Nc1ccc(-c2nnc(SCC(=O)NC[C@H]3CCCO3)n2C)cc1	0	-	-	-	-
COc1cc(-c2nc(-c3ccccc3)c(-c3ccc(Br)cc3)[nH]2)cc(OC)c1O	?	0	?	-	0
Cc1ccc(S(=O)(=O)N2CCC(=O)N(C(COCc3ccc(C(F)(F)F)cc3)C(C)C)CC2)cc1 (stereo not drawn)	?	?	13µM	0[8.37 µM]	-
COCC(=O)Nc1cc(C(=O)N2CCc3ccccc3C2)c2c(c1)nc(-c1ccncc1)n2C	-	0	-	-	-
COc1ccc(-c2cc(C(=O)NCCc3ccccc3)c3c(-c4ccccc4)[nH]nc3n2)cc1	-	0	?	-	-82.4
O=C(Nc1ccccc1C(F)(F)F)c1ccc(F)c(S(=O)(=O)N2CCc3ccccc3C2)c1	-	0	0	-	0
O=C(CSc1nc2c(c(C(F)(F)F)n1)CCc1ccccc1-2)NCc1ccco1	0	0	0	?	0
OCC[n+]1ccc(/C=C/c2c[nH]c3ccccc23)cc1	0	0	?	3.55µM	-98.6
Cc1cc(N2CCN(c3cccc(C)c3C)CC2)n2nc(C)c(-c3ccc(Cl)cc3)c2n1	0	0	0	-	0
COc1ccc(-c2cn3nc4c(nc3n2)CCCC4)cc1	5.6µM	0	?	0	0
CCc1ccc(-n2c(C)nnc2SCc2nc(-c3ccc(OC)cc3)no2)cc1	0	?	?	-	0
O=C(COc1ccccc1F)Nc1ccccc1C(=O)OCc1cc(=O)n2nc(C3CC3)sc2n1	-	0	0	-	0
SMILES	Marburg entry inh	FMDV antiviral	Lassa entry inh	HCV inh	HCMV antiviral
Cc1c(N2C(=O)/C(=C\C3CC=CCC3)SC2=S)c(=O)n(-c2ccccc2)n1C (stereo not drawn)	?	25µM	0	0	0
COc1ccc(COc2ccccc2C(=O)NCc2ccccc2)cc1F	?	?	?	10µM	-69.2
CCc1ccccc1NC(=O)Cn1c(=O)n(Cc2ccc(OC)cc2)c(=O)c2oc3ccccc3c21	-	0	0	-	0
CCN(c1ccccc1)S(=O)(=O)c1ccc(NC(=S)NC(=O)c2cccs2)cc1	?	?	?	10µM	?
CCN(CC)CCC(=O)N1C/C(=C/c2ccccc2)C(=O)/C(=C\c2ccccc2)C1	11µM	3.5µM	10µM	?	-100
N[C@@H](Cc1ccc(Oc2ccc(O)cc2)cc1)C(=O)O	0	-	-	-	-
COc1ccc(CCNC(=O)c2cc(-c3ccc(C)cc3)nc3n[nH]c(-c4ccc(F)cc4)c23)cc1OC	-	0	0	-	0
CCN(CC)CCNc1ccc(CO)c2sc3ccccc3c(=O)c12	11.2µM	?	?	?	-95.8
Cc1ccc(S(=O)(=O)NCC(=O)OCC(=O)N(CCC#N)c2ccccc2)cc1	0	0	0	0	-63.9
O=S(=O)(/C(=C/c1ccc(C(F)(F)F)cc1)c1nc2ccccc2[nH]1)c1ccccc1	11.2µM	?	?	11.2µM	-103.7

High-throughput results (PubChem)
